Records with an inconclusive call do not appear. A call without a number means that no potency is given here. Active and inactive are the calls of the source. Calls follow the shape of the dose curve; as a rule, active = well fitted cell-killing curve with a large enough effect; inconclusive = small, poorly fitted or top-dose-only effect; inactive = flat fitted curve, though single readings scatter.

This test can be described thus: Cell Viability - LYMP2-025 (AID 976). The conditions noted are these: LYMP2-025 lymphoblastoid cell viability; series mostly up to 92.2 µM. An excerpt: NIH Chemical Genomics Center [NCGC]
NIH Molecular Libraries Screening Centers Network [MLSCN]
National Institutes of Environmental Health Sciences [NIEHS]
National Toxicology Program [NTP]
We have developed a 1536-well cell-based assay for quantitative high throughput screening (qHTS) against a number of cell lines to determine in vitro cytotoxicity of small molecules. This particular assay uses a human lymphoblastoid cell line (LYMP2-025) purchased from Coriell Institute for Medical Research.
NCGC Assay Protocol Summary:
The CellTiter-Glo luminescent cell viability assay (Promega) is a homogeneous method to measure the number of viable cells in culture. The end point readout of this assay is based on quantitation of intracellular ATP, an indicator of metabolic activity, using the luciferase reaction. Luciferase catalyzes the oxidation of beetle Luciferin to oxyluciferin and light in the presence of ATP. The luminescent signal is proportional to amount of ATP present.
Using the CellTiter-Glo luminescent cell viability assay, the amount of cellular ATP was measured in the lymphoblastoid cell line with complete culture medium following compound treatment for 24 hours. The assay was performed in opaque white Kalypsys 1536-well plates. In the screen, tetraoctylammonium bromide was used as positive control. Library compounds were measured for their ability to cause acute toxicity in the cell line, as reflected by a decrease in intracellular ATP levels, in a concentration-dependent manner. […] AC50 values were determined from concentration-response data modeled with the standard Hill equation.
qHTS protocol for CellTiter Glo lymphoblastoid cellular assay
[Step] [Parameter] [Value] [Description]
1. Reagent; 5 uL; 2500 lymphoblastoid cells/well
2. Time; 5 hr; 37 C incubation
4. Controls; 23 nL; Tetraoctylammonium bromide 6.4pM to 92 uM
5. Time; 24 hr; 37 C incubation
6. Reagent; 5 uL; CellTiter Glo reagent
7. Time; 30 min; Room Temperature
8. Detection; Luminescence; Viewlux plate reader
Keywords: cell viability, cytotoxicity, lymphoblastoid cell line, luminescence, NTPHTS, NTPHTS_NCGC, NIEHS, DSSTox, MLSMR, MLSCN, NIH Roadmap, qHTS, NCGC
Turning to `CC(=O)CCc1ccccc1`, the Potency entry is “inactive”. Turning to `Cc1ccc2nc(-c3ccc(N)cc3)sc2c1S(=O)(=O)O`, the Potency entry was “inactive”. For `Cc1cc(C)cc([N+](=O)[O-])c1` the value was “inactive”; for `CC(C)C(C)C`, “inactive”; for `[O-]/[N+](=N\O)c1ccccc1`, “inactive”. In the case of `Cc1c(N)cccc1[N+](=O)[O-]` it was “inactive”; in that of `O=C(O)c1ccccc1C(=O)O`, “inactive”. For `CC(C)=C1CCC(C)CC1=O` (stereo not given) the value was “inactive”. Take `CCNc1cc(O)ccc1C`: the Potency result is “inactive”. Regarding `O=C(Cl)c1cccc([N+](=O)[O-])c1`, the Potency entry was “inactive”. In the case of `Cc1cccc([N+](=O)[O-])c1C(=O)O` it was “inactive”; in that of `CCN(C(=O)N(CC)c1ccccc1)c1ccccc1`, “inactive”; in that of `O=CNc1ccccc1`, “inactive”. For the compound `O=C(O)CN(CC(=O)O)CC(=O)O`, the Potency entry was “inactive”. For `c1ccc(Nc2ccccc2)cc1` the value was “inactive”; for `FC(F)(F)c1ccccc1Cl`, “inactive”. For `O=C1CCCCC1` the value was “inactive”. Regarding `O=[N+]([O-])c1ccccc1CCO`, the Potency entry was “inactive”.

As for `Cc1ccccc1C=O`, the Potency result was “inactive”. For `CC(=O)Nc1ccc(N)cc1` the value was “inactive”; for `O=C(O)c1ccc(Cl)cc1Cl`, “inactive”. In the case of `NC(N)=S`, the Potency result is “inactive”. Consider `Cc1ccccc1Br`, for which the Potency entry was “inactive”.

For the compound `OCCO`, the Potency entry is “inactive”. For `C1CCC2OC2C1` (stereo not given) the value was “inactive”; for `CCOCC(=O)O`, “inactive”; for `Cc1ccc(N(C)C)cc1`, “inactive”. In the case of `C[C@@H]1O[C@@H](O[C@@H]2[C@@H](O)[C@H](OCCc3ccc(O)c(O)c3)O[C@H](CO[C@@H]3O[C@H](CO)[C@@H](O)[C@H](O)[C@H]3O)[C@H]2OC(=O)/C=C/c2ccc(O)c(O)c2)[C@H](O)[C@H](O)[C@H]1O` it was “inactive”; in that of `CC(=O)Nc1ccccc1C`, “inactive”. For `Cc1ccc(C)c(N)c1` the value was “inactive”; for `Cc1cc(C2(c3cc(C)c(O)cc3C)OS(=O)(=O)c3ccccc32)c(C)cc1O`, “inactive”; for `O=Cc1ccc(Cl)cc1`, “inactive”.

Take `CCCCCNCCCCC`: the Potency entry is “inactive”. With `C[C@@H]1CC2(OC3C[C@@]4(C)C5=CC[C@H]6C(C)(C)C(O[C@@H]7OC[C@@H](O)[C@H](O)[C@H]7O)CC[C@@]67C[C@@]57CC[C@]4(C)C31)OC(O)C1(C)OC21` (stereo not given in full), the Potency entry is “inactive”. Regarding `C=CCCCCCC`, the Potency entry is “inactive”. In the case of `Cc1ccc2cccnc2c1` it was “inactive”; in that of `CC(C)CCOC(=O)/C=C/c1ccccc1`, “inactive”. For the compound `CCOc1ccc(NC(C)=O)cc1N`, the Potency entry was “inactive”. For `CCC(O)C(C)(C)C` (stereo not given) the value was “inactive”. As to `Cc1cccc2ccccc12`, the Potency entry is “inactive”.

Source of the values: PubChem BioAssay (NCATS).
